Holding throughout (assay): NCI-60 one-dose screen, 48 h (100 = growth as untreated, 0 = no growth, -100 = all killed)
Details in all cases: 10 µM unless noted

Assay [1] concerns T-47D breast.
The subject of assay [2] is BT-549 breast.
The test system of assay [3] is MDA-MB-435 melanoma.
Assay [4] relates to SW-620 colon.
Assay [5] has as its system MCF7 breast.
The subject of assay [6] is HCT-116 colon.
In assay [7] the test system is HCC-2998 colon.
The subject of assay [8] is KM12 colon.

Here are results for 20 compounds from PubChem BioAssay (NCI).

Molecules are shown by their SMILES. Where “and” joins values, the source holds several entries; their conditions need not be identical. Equal entries are not always repeated. About 83,000 compounds went through this panel and 20% of them were active in at least one assay; those are over-represented in the sample as a whole.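 For each line, cells grew in 96-well plates with the test compound present at a single concentration for 48 hours.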 Calls of active or inactive are those of the source. Rule for the calls: active = growth percent below 10; inactive = the rest.

Take `N#C/C(=C1C=C/C(=N/O)C(Br)=C/1)c1ccccc1`: the growth is 37.1% (inactive) in assay [1]; 36.2% (inactive) in assay [2]; -64.5% (active) in assay [3]; 12.7% (inactive) in assay [4]; 18.2% (inactive) in assay [5]; -14.7% (active) in assay [6]. Also, the growth in assay [7] is 58.3% (inactive); in assay [8] it was -32.6% (active).

In the case of `O=C(O)CN(CCN(CC(=O)O)CC(=O)O)CCN(CC(=O)O)CC(=O)O`, the growth is 9.23% (active) and 101% (inactive) in assay [1]; -10.9% (active) and 92.1% (inactive) in assay [2]; 17.1% (inactive) and 101% (inactive) in assay [3]; 10.5% (inactive) and 109% (inactive) in assay [4]; 18% (inactive) and 85.5% (inactive) and 101% (inactive) in assay [5]; 3.66% (active) and 91.9% (inactive) and 100% (inactive) in assay [6]. Further, the growth in assay [7] is 15.8% (inactive) and 105% (inactive) and 110% (inactive); in assay [8] it was 15.9% (inactive) and 112% (inactive) and 108% (inactive).

As for `CCOc1ccc(Nc2c3ccccc3nc3ccccc23)cc1`, the growth in assay [1] was 91.5% (inactive) and 13.1% (inactive) and 22.8% (inactive); in assay [2] it was 94.4% (inactive) and 41.6% (inactive) and -3.76% (active); in assay [3] it was 103% (inactive) and 24.5% (inactive) and 30.9% (inactive); in assay [4] it was 92.8% (inactive) and 21% (inactive) and 29.1% (inactive); in assay [5], 91.3% (inactive) and 20.1% (inactive) and 8.99% (active); in assay [6] it was 87.6% (inactive) and -13.1% (active) and 13.2% (inactive). Also, the growth in assay [7] is 39.8% (inactive); in assay [8] it was 99.8% (inactive) and 18% (inactive) and 33.3% (inactive).

Turning to `O=C(Nc1cccc(-n2ccc3c(NC(=O)c4ccccc4)nccc32)c1)c1ccc(Cl)c(C(F)(F)F)c1`, the growth in assay [1] was -36.7% (active) and 88.1% (inactive); in assay [2], -75.1% (active) and 76.7% (inactive); in assay [3], -59% (active) and 54.9% (inactive); in assay [4] it was -73.8% (active) and 48.8% (inactive); in assay [5] it was -48.5% (active) and 37.4% (inactive); in assay [6] it was -99.1% (active) and 32.4% (inactive). For the same compound, the growth is -27.9% (active) and 64.4% (inactive) in assay [7]; -54.5% (active) and 42.7% (inactive) in assay [8].

As to `Cc1ccc(S(=O)(=O)Nc2nc3ccccc3nc2Nc2ccc3nsnc3c2)cc1`, the growth in assay [1] is 33.6% (inactive) and 62.8% (inactive); in assay [2], 37% (inactive) and 51.5% (inactive); in assay [3] it was 36.3% (inactive) and 66.4% (inactive); in assay [4] it was 77.5% (inactive) and 61% (inactive); in assay [5] it was 50.9% (inactive) and 50.5% (inactive); in assay [6], 38.4% (inactive) and 42.2% (inactive). The growth was 42.1% (inactive) in assay [7]; 48.7% (inactive) and 44.1% (inactive) in assay [8].

`ClC/C=C/CSc1ncnc2nc[nH]c12`: the growth in assay [1] is 98% (inactive) and 99.5% (inactive); in assay [2], 102% (inactive) and 158% (inactive); in assay [3], 108% (inactive) and 103% (inactive); in assay [4], 98.8% (inactive) and 110% (inactive); in assay [5], 99.8% (inactive) and 93.7% (inactive); in assay [6] it was 105% (inactive). Also, the growth in assay [7] is 106% (inactive) and 108% (inactive); in assay [8] it was 113% (inactive) and 105% (inactive).

With `Cc1ccc(NCSc2ccc(Cl)cc2)cc1`, the growth in assay [1] is 74.3% (inactive) and 62.4% (inactive); in assay [2] it was 44.9% (inactive) and 66% (inactive); in assay [3] it was 63.8% (inactive) and 65.7% (inactive); in assay [4], 86.2% (inactive) and 96.6% (inactive); in assay [5], 86.9% (inactive) and 80.7% (inactive); in assay [6], 85% (inactive) and 91% (inactive). Further, the growth in assay [7] was 92.4% (inactive) and 94.9% (inactive); in assay [8], 61.4% (inactive) and 66.5% (inactive).

As for `O=[N+]([O-])c1ccc(Oc2ccccc2)cc1`, the growth was 116% (inactive) and 100% (inactive) in assay [1]; 83.9% (inactive) and 106% (inactive) in assay [2]; 101% (inactive) and 131% (inactive) in assay [3]; 95.7% (inactive) and 94.1% (inactive) in assay [4]; 105% (inactive) and 95.2% (inactive) in assay [5]; 98.2% (inactive) and 106% (inactive) in assay [6]. The growth is 102% (inactive) and 105% (inactive) in assay [7]; 101% (inactive) and 105% (inactive) in assay [8].

On to `CN(C)c1ccc(/C=C(\C#N)c2ccccc2)cc1`, for which the growth in assay [1] is 39.5% (inactive) and 36.1% (inactive) and 29.8% (inactive); in assay [2], 51.3% (inactive) and 52.8% (inactive) and 49.5% (inactive); in assay [3], -44.1% (active) and -7.42% (active) and -26.3% (active); in assay [4] it was 18.1% (inactive) and 33.3% (inactive) and 21.8% (inactive); in assay [5], 23.6% (inactive) and 24.5% (inactive) and 33% (inactive); in assay [6], 17.4% (inactive) and 27.1% (inactive) and 19.8% (inactive). The growth in assay [7] was -28.9% (active) and 68.2% (inactive) and 47.7% (inactive); in assay [8], 13% (inactive) and 38.8% (inactive) and 28.7% (inactive).

On to `Oc1c(CN2CCCCC2)ccc2cccnc12`, for which the growth is 38.8% (inactive) and 36.4% (inactive) in assay [1]; 94.7% (inactive) and 63.4% (inactive) in assay [2]; 63.9% (inactive) in assay [3]; 44% (inactive) and 44.7% (inactive) in assay [4]; 38.9% (inactive) in assay [5]; 10.1% (inactive) and 15.2% (inactive) in assay [6]. The growth is 96.5% (inactive) and 59.7% (inactive) in assay [7]; 44.5% (inactive) and 32.6% (inactive) in assay [8].

Regarding `Nc1n[nH]c(=S)n1-c1ccc(Cl)cc1`, the growth is 97.6% (inactive) in assay [1]; 92.5% (inactive) in assay [2]; 112% (inactive) in assay [3]; 97% (inactive) in assay [4]; 90.8% (inactive) in assay [5]; 95.4% (inactive) in assay [6]. Also, the growth in assay [7] is 108% (inactive); in assay [8] it was 103% (inactive).

For `O=C(/C=C/c1ccccn1)c1ccccc1O`, the growth in assay [1] was 68.7% (inactive) and 66% (inactive); in assay [2], 112% (inactive); in assay [3], 58.2% (inactive) and 75.2% (inactive); in assay [4], 46.1% (inactive) and 73.8% (inactive); in assay [5], 37.9% (inactive) and 37.4% (inactive); in assay [6], 44.6% (inactive). Besides, the growth in assay [7] was 9.46% (active) and 97.3% (inactive); in assay [8] it was 40.4% (inactive) and 48.2% (inactive).

Regarding `O=[N+]([O-])c1ccc(-n2[nH]nnc2=S)cc1`, the growth in assay [1] is 103% (inactive); in assay [2], 104% (inactive); in assay [3], 106% (inactive); in assay [4], 103% (inactive); in assay [5] it was 95% (inactive); in assay [6] it was 101% (inactive). Moreover, the growth in assay [7] is 101% (inactive); in assay [8] it was 108% (inactive).

Turning to `CC(=O)c1ccc2c(c1)N(CCCN1CCN(CCO)CC1)c1ccccc1S2`, the growth is 160% (inactive) and 37.8% (inactive) in assay [1]; 88.1% (inactive) and 44.6% (inactive) in assay [2]; 84.1% (inactive) and -67% (active) in assay [3]; 95% (inactive) and -52.1% (active) in assay [4]; 79.2% (inactive) and -31.2% (active) in assay [5]; 83.9% (inactive) and -11.8% (active) in assay [6]. For the same compound, the growth in assay [7] was 102% (inactive) and -55.5% (active); in assay [8] it was 105% (inactive) and 2.29% (active).

As to `CC1CCCC(=O)O1` (stereo not drawn), the growth in assay [1] was 101% (inactive) and 106% (inactive); in assay [2], 104% (inactive) and 105% (inactive); in assay [3], 97.2% (inactive) and 107% (inactive); in assay [4], 105% (inactive) and 104% (inactive); in assay [5], 96.3% (inactive) and 101% (inactive); in assay [6], 105% (inactive) and 94.6% (inactive). For the same compound, the growth is 98.3% (inactive) in assay [7]; 97.7% (inactive) and 106% (inactive) in assay [8].

For the compound `COc1ccc(S(=O)(=O)N2CCOCC2)cc1NC(=O)c1[nH]c(C)c2c1CCCCC2=O`, the growth in assay [1] was 107% (inactive) and 42% (inactive); in assay [2] it was 116% (inactive) and 102% (inactive); in assay [3], 105% (inactive) and 35.8% (inactive); in assay [4], 103% (inactive) and 67.5% (inactive); in assay [5] it was 91.1% (inactive) and 27.6% (inactive); in assay [6], 109% (inactive) and 101% (inactive). Also, the growth in assay [7] is 102% (inactive) and 69.8% (inactive); in assay [8] it was 110% (inactive) and 65% (inactive).

Turning to `COc1ccc(NC(=S)Nc2ccccn2)cc1`, the growth was 101% (inactive) in assay [1]; 105% (inactive) in assay [2]; 98.7% (inactive) in assay [3]; 102% (inactive) in assay [4]; 95.1% (inactive) in assay [5]; 95.4% (inactive) in assay [6]. In addition, the results for the growth in assay [7] and in assay [8] were 101% (inactive) and 91% (inactive), respectively.

On to `CC(C)(O)Cn1cc(-c2ccc3nc(OC4CC4)ccc3c2)c2c(N)ncnc21`, for which the growth was 47.6% (inactive) and 5.84% (active) in assay [1]; 84.7% (inactive) and 66.4% (inactive) in assay [2]; 93.7% (inactive) and 61% (inactive) in assay [3]; 97.4% (inactive) and 63.8% (inactive) in assay [4]; 69.6% (inactive) and 39.6% (inactive) in assay [5]; 70.3% (inactive) and 52.4% (inactive) in assay [6]. Besides, in assay [8], the growth is 84.1% (inactive) and 56.8% (inactive).

On to `CN1CCN(CCC=C2c3ccccc3Sc3ccc(S(=O)(=O)N(C)C)cc32)CC1`, for which the growth in assay [1] was 77.4% (inactive); in assay [2], 67.9% (inactive) and 70% (inactive); in assay [3], 12.8% (inactive) and 6.78% (active); in assay [4] it was 76.9% (inactive) and 74.2% (inactive); in assay [5] it was 41.2% (inactive) and 71.9% (inactive); in assay [6] it was 39.5% (inactive) and 45.1% (inactive). Besides, the growth is 13.9% (inactive) and 14.4% (inactive) in assay [7]; 68.7% (inactive) and 73.4% (inactive) in assay [8].

On to `CCOc1ccc2c(S(=O)(=O)O)cccc2c1[N+](=O)[O-]`, for which the growth was 114% (inactive) and 111% (inactive) in assay [1]; 119% (inactive) and 103% (inactive) in assay [2]; 108% (inactive) and 106% (inactive) in assay [3]; 107% (inactive) and 98.2% (inactive) in assay [4]; 107% (inactive) and 104% (inactive) in assay [5]; 109% (inactive) in assay [7]. The growth in assay [8] was 98.1% (inactive) and 103% (inactive).
